This passage reports outcome and AC50 results from PubChem BioAssay (EPA / NIEHS).

Experiment [1] in a line: ATG_M_61_CIS: Attagene CIS-FACTORIAL HepG2 Assay for M61 Transcription Factor (Internal Marker) (AID 2282937). The note with it: HepG2 Attagene CIS-FACTORIAL M61 internal marker reporter; actives raise or lower the signal. Summed up: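 Readout is reporter mRNA by RT-PCR, fluorescent primer extension and capillary electrophoresis, with gain or loss fitted relative to DMSO. Transfected HepG2 cells carrying endogenous-TF-driven cis reporters were exposed to chemicals for 24 hours.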

A short description of experiment [2]: ATG_EGR_CIS: Attagene CIS-FACTORIAL HepG2 Assay for human Early Growth Response 1 (EGR1) (AID 2282938). Conditions: HepG2 Attagene CIS-FACTORIAL EGR reporter mRNA; actives raise or lower the signal. An outline of the steps: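 After 24 h compound exposure, RNA from reporter-transfected HepG2 cells was reverse-transcribed, PCR-amplified, fluorescently labelled and resolved by capillary electrophoresis. EGR1 reporter transcript changes, up or down, were fitted against DMSO, reflecting endogenous transcription-factor activity.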

A short description of experiment [3]: ATG_M_19_CIS: Attagene CIS-FACTORIAL HepG2 Assay for M19 Transcription Factor (Internal Marker) (AID 2282939). Conditions: HepG2 Attagene CIS-FACTORIAL M19 internal marker reporter; actives raise or lower the signal. An outline of the steps: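 Chemical-treated HepG2 (24 h) with MRTU constructs; reporter transcripts detected by fluorescent RT-PCR fragment analysis on capillary electrophoresis. Internal background marker, DMSO as baseline.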

A short description of experiment [4]: ATG_ERE_CIS: Attagene CIS-FACTORIAL HepG2 Assay for Estrogen Response Element (ERE) (AID 2282940). The note with it: HepG2 ERE cis-reporter, Attagene RNA transcript; actives raise or lower the signal. An outline of the steps: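 Human liver cells (HepG2) bearing transiently transfected, promoter-regulated reporter units were exposed 24 h. Reporter mRNA induction was detected by capillary electrophoresis of labelled RT-PCR products and fitted bidirectionally to DMSO.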

Experiment [5] is described as follows: ATG_Ets_CIS: Attagene CIS-FACTORIAL HepG2 Assay for human Erythroblast Transformation Specific (ETS) (AID 2282941). The note with it: HepG2 ETS cis-reporter transcription, actives raise or lower the signal. Summed up:
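Endogenous transcription factor activity read as reporter mRNA via RT-PCR and capillary electrophoresis, with gain or loss fitted bidirectionally against DMSO. Human HepG2 liver cells, transiently transfected CIS reporter constructs, 24 h exposure.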

The target of experiment [6] is Hepatocyte nuclear factor 3-beta (Homo sapiens) (UniProt Q9Y261). Nature of the experiment: ATG_FoxA2_CIS: Attagene CIS-FACTORIAL HepG2 Assay for human Forkhead box A2 (FOXA2) (AID 2282942). Conditions: HepG2 cis-reporter transcription factor activity, 24 h; actives raise or lower the signal. Summed up: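 Endogenous transcription factor activity is captured via cis-element-driven reporter transcripts in transfected HepG2. Total RNA taken at 24 h post-dosing; labelled RT-PCR products resolved by capillary electrophoresis. Gain or loss fitted versus DMSO.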

The nature of experiment [7]: ATG_GATA_CIS: Attagene CIS-FACTORIAL HepG2 Assay for human GATA Binding Protein (AID 2282944). Conditions: HepG2 GATA cis-element reporter, Attagene multiplex mRNA; actives raise or lower the signal. An outline of the steps:
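Transfected cis-reporter HepG2 cells were treated with chemicals for 24 hours. Total RNA was then converted to cDNA, amplified with reporter-specific primers and analysed by fluorescent capillary electrophoresis, using DMSO-treated wells as baseline.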

Experiment [8] can be described thus: ATG_GLI_CIS: Attagene CIS-FACTORIAL HepG2 Assay for human Zinc Finger Protein GLI1 (AID 2282945). The note with it: HepG2, Attagene cis-factorial reporter mRNA, GLI element; actives raise or lower the signal. An outline of the steps: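 Transiently transfected HepG2 cells report endogenous transcription factor activity via cis-element-driven reporter units. After 24 h compound exposure, reporter mRNA was measured by RT-PCR with capillary electrophoresis; bidirectional fitting against DMSO baseline.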

Experiment [9] can be described thus: ATG_ISRE_CIS: Attagene CIS-FACTORIAL HepG2 Assay for human Interferon Regulatory Factor 1 (IRF1) binding to an Interferon-Stimulated Response Element (ISRE) (AID 2282948). Conditions: HepG2 ISRE cis-reporter (Attagene), mRNA transcription readout; actives raise or lower the signal. An outline of the steps: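 Endogenous transcription factor activity read as reporter transcript abundance via RT-PCR and capillary electrophoresis. HepG2 cells transiently transfected, 24 h chemical exposure. Gain or loss fitted against DMSO baseline.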

Experiment [10] in a line: ATG_M_32_CIS: Attagene CIS-FACTORIAL HepG2 Assay for M32 Transcription Factor (Internal Marker) (AID 2282949).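 Note: background control marker of the multiplexed CIS panel rather than a real target.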 Conditions: HepG2 Attagene cis-factorial M32 reporter, mRNA; actives raise or lower the signal. An outline of the steps:
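Using DMSO as baseline, bidirectional curve fits were applied to reporter mRNA signals. These came from transiently transfected HepG2 cells exposed for 24 h, with RNA analysed by RT-PCR, FAM primer extension, HpaI digestion and CE.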

A short description of experiment [11]: ATG_M_06_CIS: Attagene CIS-FACTORIAL HepG2 Assay for M06 Transcription Factor (Internal Marker) (AID 2282950). The note with it: HepG2 Attagene CIS-FACTORIAL M06 internal marker reporter; actives raise or lower the signal. An outline of the steps:
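Cells (HepG2, transiently carrying cis-driven reporter units) receive chemical for 24 h before RNA isolation. Reporter cDNA is PCR-amplified, FAM-labelled by primer extension, HpaI-digested and sized on a capillary analyser.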

The target of experiment [12] is Hypoxia-inducible factor 1-alpha (Homo sapiens) (UniProt Q16665). Nature of the experiment: ATG_HIF1a_CIS: Attagene CIS-FACTORIAL HepG2 Assay for human Hypoxia Inducible Factor 1 (HIF1A) (AID 2282951). Conditions: HepG2 Attagene cis-factorial HIF1a reporter transcription; actives raise or lower the signal. An outline of the steps:
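Activity is fitted in both directions relative to DMSO. Reporter transcripts are read by RT-PCR, fluorescent primer extension and capillary electrophoresis after 24 h chemical treatment. The cells are HepG2 carrying transiently transfected cis-element-driven reporter units responding to endogenous factors.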

Experiment [13] concerns the target Hepatocyte nuclear factor 6 (Homo sapiens) (UniProt Q9UBC0). Nature of the experiment: ATG_HNF6_CIS: Attagene CIS-FACTORIAL HepG2 Assay for human Hepatocyte Nuclear Factor 6 (HNF6) (AID 2282952). The note with it: HepG2 Attagene cis-factorial HNF6 reporter transcription; actives raise or lower the signal. An outline of the steps:
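First, HepG2 cells were transfected with the multiplexed cis reporter library and dosed with chemical for 24 h. Next, RNA was reverse-transcribed, PCR-amplified and fluorescently labelled. Finally, HpaI-digested fragments were read by capillary electrophoresis.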

The target of experiment [14] is Heat shock factor protein 1 (Homo sapiens) (UniProt Q00613). Nature of the experiment: ATG_HSE_CIS: Attagene CIS-FACTORIAL HepG2 Assay for human Heat Shock Transcription Factor 1 (HSE) (AID 2282953). The note with it: HepG2 HSE cis-reporter, Attagene RNA transcription; actives raise or lower the signal. Summed up: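 Liver-derived HepG2 cells carry transiently introduced multiple reporter units governed by cis promoters. Reporter RNA measured 24 h post-dose through reverse transcription, PCR amplification, fluorescent labelling and capillary electrophoresis, normalised to DMSO.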

Experiment [15] is described as follows: ATG_MRE_CIS: Attagene CIS-FACTORIAL HepG2 Assay for human Metal Responsive Element (MRE) (AID 2282954). Conditions: HepG2 MRE cis-reporter transcription, Attagene multiplex; actives raise or lower the signal. An outline of the steps:
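RT-PCR/capillary electrophoresis readout of reporter mRNA, 24 h post-dosing, in HepG2 cells transfected with multiplexed cis-regulated reporter constructs. Gain or loss of signal fitted bidirectionally against DMSO baseline.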

Experiment [16] can be described thus: ATG_PBREM_CIS: Attagene CIS-FACTORIAL HepG2 Assay for human Phenobarbital-responsive Enhancer Module (PBREM) (AID 2282955). Conditions: HepG2 PBREM cis-reporter, Attagene multiplexed transcription; actives raise or lower the signal. An outline of the steps:
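Endogenous transcription factor activity was read from reporter transcripts in transiently transfected human HepG2 liver cells after 24 h dosing. RT-PCR products were fluorescently labelled, HpaI-cut and sized by capillary electrophoresis; activity fitted bidirectionally against DMSO baseline.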

Experiment [17] has as its target Paired box protein Pax-6 (Homo sapiens) (UniProt P26367). Nature of the experiment: ATG_Pax6_CIS: Attagene CIS-FACTORIAL HepG2 Assay for human Paired Box 6 (PAX6) (AID 2282956). The note with it: HepG2 CIS-FACTORIAL PAX6 reporter transcription, RNA readout; actives raise or lower the signal. Summed up: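 Read-out is reporter transcript level, measured by RT-PCR with fluorescent primer extension and capillary electrophoresis after 24 h dosing of transfected HepG2 cells. Activity in either direction fitted relative to DMSO control.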

In experiment [18] the target is Bile acid receptor (Homo sapiens) (UniProt Q96RI1). Nature of the experiment: ATG_IR1_CIS: Attagene CIS-FACTORIAL HepG2 Assay for human Nuclear Receptor Subfamily 1 Group H Member 4 (NR1H4), IR1 submotif (AID 2282946). Conditions: IR1 reporter transcription, actives raise or lower the signal. An outline of the steps: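 Fluorescence of capillary-separated, HpaI-digested RT-PCR reporter products gave IR1-element mRNA induction in HepG2 cells 24 h after dosing. Endogenous transcription factors drove the cis-regulated reporters; activity was fitted bidirectionally against DMSO.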

A short description of experiment [19]: ATG_FoxO_CIS: Attagene CIS-FACTORIAL HepG2 Assay for human Forkhead box O (FoxO) (AID 2282943). Conditions: HepG2 Attagene cis-reporter, FoxO element, mRNA; actives raise or lower the signal. Summed up: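 HepG2 cells transiently transfected with cis-element-driven reporter units report endogenous FoxO activity. After 24 h chemical exposure, reporter mRNA quantified by RT-PCR, fluorescent labeling, HpaI digestion and capillary electrophoresis; bidirectional fit versus DMSO.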

A short description of experiment [20]: ATG_GRE_CIS: Attagene CIS-FACTORIAL HepG2 Assay for human Glucocorticoid Response Elements (GRE) (AID 2282947). Conditions: HepG2 GRE cis-reporter, Attagene multiplex mRNA; actives raise or lower the signal. Summed up:
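Read-out: fluorescent reporter-transcript fragments separated by capillary electrophoresis after RT-PCR. Transiently transfected HepG2 cells carrying cis-element-driven reporter units were dosed for 24 h; gain or loss of signal fitted against DMSO control.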

Each structure is given as a SMILES string. A structure can be active in one record and inactive in another. Activity calls are given as the source filed them. Rule for the calls: active = hit-call score of the fitted dose curve at least 0.9, where 1 is the maximum; inactive = score below 0.9.

By AC50 is commonly meant the concentration at which the activity in the assay is half-maximal.

Paired box protein Pax-6 (Homo sapiens), sequence (P26367 whole entry, looked up): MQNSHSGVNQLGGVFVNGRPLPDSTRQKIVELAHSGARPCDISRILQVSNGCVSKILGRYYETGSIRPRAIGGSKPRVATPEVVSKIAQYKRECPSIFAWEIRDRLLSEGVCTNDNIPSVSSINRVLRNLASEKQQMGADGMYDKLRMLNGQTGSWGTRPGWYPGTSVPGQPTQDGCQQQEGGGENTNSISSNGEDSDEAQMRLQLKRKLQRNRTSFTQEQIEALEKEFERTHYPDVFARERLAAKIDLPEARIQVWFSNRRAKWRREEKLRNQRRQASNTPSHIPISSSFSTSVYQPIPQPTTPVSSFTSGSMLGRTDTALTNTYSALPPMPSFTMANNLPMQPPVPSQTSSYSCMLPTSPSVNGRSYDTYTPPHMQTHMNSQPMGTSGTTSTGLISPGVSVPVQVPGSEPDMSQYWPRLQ
Heat shock factor protein 1 (Homo sapiens), sequence (Q00613 whole entry, looked up): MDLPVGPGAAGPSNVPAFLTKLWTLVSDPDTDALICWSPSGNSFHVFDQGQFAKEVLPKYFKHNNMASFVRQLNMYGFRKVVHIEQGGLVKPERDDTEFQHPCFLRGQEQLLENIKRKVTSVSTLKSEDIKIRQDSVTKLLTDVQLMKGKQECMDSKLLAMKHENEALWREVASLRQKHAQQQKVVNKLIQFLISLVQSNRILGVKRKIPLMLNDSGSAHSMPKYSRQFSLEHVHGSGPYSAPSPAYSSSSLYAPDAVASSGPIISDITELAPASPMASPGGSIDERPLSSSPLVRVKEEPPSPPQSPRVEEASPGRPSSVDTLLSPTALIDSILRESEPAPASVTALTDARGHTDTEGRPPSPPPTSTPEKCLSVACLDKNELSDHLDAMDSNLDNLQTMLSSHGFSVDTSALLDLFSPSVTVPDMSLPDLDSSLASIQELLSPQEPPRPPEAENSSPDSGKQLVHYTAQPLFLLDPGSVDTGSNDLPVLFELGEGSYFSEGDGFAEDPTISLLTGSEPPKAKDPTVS
Bile acid receptor (Homo sapiens), sequence (Q96RI1 whole entry, looked up): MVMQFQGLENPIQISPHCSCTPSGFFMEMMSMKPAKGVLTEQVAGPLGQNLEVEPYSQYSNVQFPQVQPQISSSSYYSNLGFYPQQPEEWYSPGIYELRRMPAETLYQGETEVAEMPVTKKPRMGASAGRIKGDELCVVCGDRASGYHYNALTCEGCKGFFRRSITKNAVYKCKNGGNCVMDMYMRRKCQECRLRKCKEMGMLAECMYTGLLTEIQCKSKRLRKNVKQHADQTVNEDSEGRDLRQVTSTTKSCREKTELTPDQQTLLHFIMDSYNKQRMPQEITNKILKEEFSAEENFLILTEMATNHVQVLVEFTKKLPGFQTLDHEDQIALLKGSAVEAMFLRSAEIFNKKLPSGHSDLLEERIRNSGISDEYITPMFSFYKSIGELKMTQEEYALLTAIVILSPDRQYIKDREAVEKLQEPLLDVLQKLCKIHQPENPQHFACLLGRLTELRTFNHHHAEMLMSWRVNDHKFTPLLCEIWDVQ
Hypoxia-inducible factor 1-alpha (Homo sapiens), sequence (Q16665 whole entry, looked up): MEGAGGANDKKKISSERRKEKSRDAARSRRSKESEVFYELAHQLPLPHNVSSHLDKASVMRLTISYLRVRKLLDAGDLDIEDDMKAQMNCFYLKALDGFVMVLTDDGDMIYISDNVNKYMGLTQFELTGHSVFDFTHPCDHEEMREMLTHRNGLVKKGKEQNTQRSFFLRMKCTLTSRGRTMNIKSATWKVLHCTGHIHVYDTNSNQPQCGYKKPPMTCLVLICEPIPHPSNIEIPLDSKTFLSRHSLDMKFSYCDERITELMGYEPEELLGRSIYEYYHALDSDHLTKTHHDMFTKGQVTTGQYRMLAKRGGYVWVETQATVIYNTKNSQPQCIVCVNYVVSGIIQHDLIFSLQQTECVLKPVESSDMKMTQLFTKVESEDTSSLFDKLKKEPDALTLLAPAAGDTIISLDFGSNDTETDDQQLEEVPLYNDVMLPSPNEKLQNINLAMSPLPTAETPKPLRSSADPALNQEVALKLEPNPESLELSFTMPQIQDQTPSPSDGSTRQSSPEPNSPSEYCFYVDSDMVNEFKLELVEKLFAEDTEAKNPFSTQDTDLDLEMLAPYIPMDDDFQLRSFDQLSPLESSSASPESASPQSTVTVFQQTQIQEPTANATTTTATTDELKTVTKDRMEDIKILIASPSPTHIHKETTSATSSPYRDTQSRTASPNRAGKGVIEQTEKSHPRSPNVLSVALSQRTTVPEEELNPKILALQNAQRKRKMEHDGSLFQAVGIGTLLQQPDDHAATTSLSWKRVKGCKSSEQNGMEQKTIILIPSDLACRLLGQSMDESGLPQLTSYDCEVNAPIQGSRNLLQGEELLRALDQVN
Hepatocyte nuclear factor 6 (Homo sapiens), sequence (Q9UBC0 whole entry, looked up, the tested form may be a part): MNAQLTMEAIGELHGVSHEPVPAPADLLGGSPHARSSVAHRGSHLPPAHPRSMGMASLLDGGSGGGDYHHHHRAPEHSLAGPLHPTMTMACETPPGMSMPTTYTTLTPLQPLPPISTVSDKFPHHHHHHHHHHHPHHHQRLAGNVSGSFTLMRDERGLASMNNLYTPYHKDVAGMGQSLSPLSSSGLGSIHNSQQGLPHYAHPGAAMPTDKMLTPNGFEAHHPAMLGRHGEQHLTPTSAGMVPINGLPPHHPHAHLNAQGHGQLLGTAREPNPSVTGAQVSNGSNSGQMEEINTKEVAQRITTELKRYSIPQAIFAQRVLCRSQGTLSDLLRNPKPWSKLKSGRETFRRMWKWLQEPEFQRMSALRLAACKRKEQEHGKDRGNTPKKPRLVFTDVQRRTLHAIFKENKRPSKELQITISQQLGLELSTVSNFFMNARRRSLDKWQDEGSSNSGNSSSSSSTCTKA
Hepatocyte nuclear factor 3-beta (Homo sapiens), sequence (Q9Y261 whole entry, looked up): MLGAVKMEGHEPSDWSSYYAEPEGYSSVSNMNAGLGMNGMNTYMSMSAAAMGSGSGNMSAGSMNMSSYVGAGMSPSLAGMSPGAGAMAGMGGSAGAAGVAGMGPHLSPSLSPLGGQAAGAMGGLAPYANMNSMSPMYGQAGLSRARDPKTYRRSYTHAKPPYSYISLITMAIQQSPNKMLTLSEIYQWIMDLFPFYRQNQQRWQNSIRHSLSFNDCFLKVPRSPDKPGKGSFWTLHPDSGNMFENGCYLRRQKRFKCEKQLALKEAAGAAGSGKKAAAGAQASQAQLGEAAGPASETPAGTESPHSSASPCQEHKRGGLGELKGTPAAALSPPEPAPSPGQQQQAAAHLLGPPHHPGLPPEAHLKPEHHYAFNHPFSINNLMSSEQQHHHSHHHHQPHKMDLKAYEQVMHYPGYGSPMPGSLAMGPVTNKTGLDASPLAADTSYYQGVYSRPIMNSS

As for `O=[N+]([O-])c1cccc2ccccc12`, the result in [1], in [2], in experiment [3], in [4], in [5] and in [6] was inactive. The compound was called inactive in experiment [7], in experiment [8], in experiment [9], in [10], in experiment [11] and in [12]. Further, the compound was classed as inactive in experiment [13], in experiment [14], in experiment [15], in experiment [16] and in experiment [17].

For the compound `CCCCOC(C)=O`, the call in experiment [1], in experiment [2], in experiment [3], in experiment [4], in [5] and in [7] was inactive. The outcome in experiment [8], in experiment [18], in [9], in experiment [10], in experiment [11] and in [12] was inactive. The outcome in experiment [13], in [15] and in experiment [17] was inactive. Moreover, the concentration at half-maximal activity (AC50) in experiment [7] is 154 µM (active).

With `Clc1ccc(C(Cl)(Cl)Cl)cn1`, the compound was classed as inactive in [1], in experiment [2], in [3], in experiment [5], in experiment [19] and in [7]. The compound was called inactive in experiment [8], in experiment [18], in experiment [20], in [9], in [10] and in [11]. Moreover, the result in [12], in experiment [13], in experiment [14], in experiment [15] and in experiment [17] was inactive. In addition, the AC50 in [4] is 2.86 µM (active).

Turning to `CCCCCCCCCCCCN(C)C`, the call in experiment [1], in [3], in experiment [4], in experiment [5], in experiment [6] and in experiment [8] was inactive. The result in experiment [20], in experiment [9], in experiment [11], in experiment [12], in experiment [13] and in experiment [15] was inactive. Moreover, the result in [16] and in experiment [17] was inactive. Besides, the AC50 in experiment [2] is 53.9 µM (active); in experiment [18], 47.8 µM (active); in experiment [14] it was 56.1 µM (active).
